Data taken from publication PMC5700166.

Each sequence was assayed against T1, GST-Ap-NF-kB RHD (Exaiptasia pallida (Aiptasia), UniProt A0A913YAJ5 2-422) (assay: protein-binding microarray (PBM); PBM: ~300 nM protein, 6 mM HEPES pH 7.8, 80 mM KCl, 0.5 mM EDTA, 0.5 mM EGTA, 6% glycerol, 35 ng/ul poly-dIdC, 1% milk, 1 h, room temperature; Ap Aiptasia and Nv Nematostella (sea anemones) / Co Capsaspora / Aq Amphimedon (sponge) / Dm Drosophila / Hu human; RHD is the Rel homology domain; high values mean tight binding). Details: dsDNA, one strand shown.
T1 sequence: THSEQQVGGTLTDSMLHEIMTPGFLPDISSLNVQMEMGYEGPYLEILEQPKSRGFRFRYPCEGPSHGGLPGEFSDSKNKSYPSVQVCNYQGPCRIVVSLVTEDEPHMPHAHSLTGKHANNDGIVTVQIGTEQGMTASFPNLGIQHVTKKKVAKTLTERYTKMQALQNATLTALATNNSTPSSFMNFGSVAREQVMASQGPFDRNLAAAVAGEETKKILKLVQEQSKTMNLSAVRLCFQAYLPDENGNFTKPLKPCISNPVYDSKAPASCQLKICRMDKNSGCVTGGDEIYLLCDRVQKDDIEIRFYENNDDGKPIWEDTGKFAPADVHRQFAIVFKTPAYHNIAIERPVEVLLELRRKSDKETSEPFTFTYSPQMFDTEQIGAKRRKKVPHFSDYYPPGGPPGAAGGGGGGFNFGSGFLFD
In the case of “CCGATTAACATCAGGGACTTTCATGATGTTAATCGGGTCTTGATTCGCTTGACGCTGCTG”, the binding signal is reported as 6.28 z-score.
With “CCGATTAACATCAGGGGGTTTGATGATGTTAATCGGGTCTTGATTCGCTTGACGCTGCTG” the binding signal was 6.11 z-score.
“CCGATTAACATCAAATTCCCCCCTGATGTTAATCGGGTCTTGATTCGCTTGACGCTGCTG” gave a binding signal of 8.5 z-score.
Work on “CCGATTAACATCACTAAATCCCCTGATGTTAATCGGGTCTTGATTCGCTTGACGCTGCTG” yielded a binding signal of 6.91 z-score.
Sequence “CCGATTAACATCAGGAACTTCCCTGATGTTAATCGGGTCTTGATTCGCTTGACGCTGCTG” has a binding signal of 4.62 z-score.
“CCGATTAACATCAAATTTCCCTATGATGTTAATCGGGTCTTGATTCGCTTGACGCTGCTG” showed a binding signal of 4.13 z-score.
With “CCGATTAACATCAGGGAAAACCCTGATGTTAATCGGGTCTTGATTCGCTTGACGCTGCTG” the binding signal was 7.33 z-score.
For “CCGATTAACATCAGGGGGAACGATGATGTTAATCGGGTCTTGATTCGCTTGACGCTGCTG”, the binding signal was 5.18 z-score.
For “CCGATTAACATCAGGGAATTTGATGATGTTAATCGGGTCTTGATTCGCTTGACGCTGCTG”, the binding signal was 3.63 z-score.
“CCGATTAACATCAGGATCCCCCCTGATGTTAATCGGGTCTTGATTCGCTTGACGCTGCTG” was tested, and the binding signal was 8.27 z-score.
Sequence “CCGATTAACATCAAATAAACCCCTGATGTTAATCGGGTCTTGATTCGCTTGACGCTGCTG” has a binding signal of 4.74 z-score.
Work on “CCGATTAACATCAAATTCCCGCCTGATGTTAATCGGGTCTTGATTCGCTTGACGCTGCTG” yielded a binding signal of 3.27 z-score.
“CCGATTAACATCACGAAACCCCCTGATGTTAATCGGGTCTTGATTCGCTTGACGCTGCTG” gave a binding signal of 8.57 z-score.
For “CCGATTAACATCAGGGAAAATTATGATGTTAATCGGGTCTTGATTCGCTTGACGCTGCTG”, the binding signal was 5.47 z-score.
For “CCGATTAACATCACTGGATTCCCTGATGTTAATCGGGTCTTGATTCGCTTGACGCTGCTG”, the binding signal was 3.07 z-score.
With “CCGATTAACATCAGGGAAACTAATGATGTTAATCGGGTCTTGATTCGCTTGACGCTGCTG” the binding signal was 2.58 z-score.
Sequence “CCGATTAACATCAAGCAATCCCCTGATGTTAATCGGGTCTTGATTCGCTTGACGCTGCTG” has a binding signal of 6.44 z-score.
For “CCGATTAACATCAGGGGATTGTATGATGTTAATCGGGTCTTGATTCGCTTGACGCTGCTG”, the binding signal was 6.91 z-score.
“CCGATTAACATCACTATATCCCCTGATGTTAATCGGGTCTTGATTCGCTTGACGCTGCTG” showed a binding signal of 4.49 z-score.
Work on “CCGATTAACATCAAGTTCCCCCATGATGTTAATCGGGTCTTGATTCGCTTGACGCTGCTG” yielded a binding signal of 7.14 z-score.
In the case of “CCGATTAACATCAAGGGTGGGAATGATGTTAATCGGGTCTTGATTCGCTTGACGCTGCTG”, the binding signal is reported as 1.69 z-score.
“CCGATTAACATCAGAGCTCCCCCTGATGTTAATCGGGTCTTGATTCGCTTGACGCTGCTG” was tested, and the binding signal was 5.05 z-score.
For “CCGATTAACATCACACATCCCCCTGATGTTAATCGGGTCTTGATTCGCTTGACGCTGCTG”, the binding signal was 4.83 z-score.
Sequence “CCGATTAACATCAGGGATTCCCCTGATGTTAATCGGGTCTTGATTCGCTTGACGCTGCTG” has a binding signal of 13.9 z-score.
“CCGATTAACATCAACACCCCCCTTGATGTTAATCGGGTCTTGATTCGCTTGACGCTGCTG” gave a binding signal of 4.56 z-score.
With “CCGATTAACATCAGGGAACACCCTGATGTTAATCGGGTCTTGATTCGCTTGACGCTGCTG” the binding signal was 5.03 z-score.

These sequences were tested against T2, GST-Nv-NF-kB (Cys allele) (Nematostella vectensis, UniProt E5G601 2-411) in the same assay as above. Details: dsDNA, one strand shown.
T2 sequence: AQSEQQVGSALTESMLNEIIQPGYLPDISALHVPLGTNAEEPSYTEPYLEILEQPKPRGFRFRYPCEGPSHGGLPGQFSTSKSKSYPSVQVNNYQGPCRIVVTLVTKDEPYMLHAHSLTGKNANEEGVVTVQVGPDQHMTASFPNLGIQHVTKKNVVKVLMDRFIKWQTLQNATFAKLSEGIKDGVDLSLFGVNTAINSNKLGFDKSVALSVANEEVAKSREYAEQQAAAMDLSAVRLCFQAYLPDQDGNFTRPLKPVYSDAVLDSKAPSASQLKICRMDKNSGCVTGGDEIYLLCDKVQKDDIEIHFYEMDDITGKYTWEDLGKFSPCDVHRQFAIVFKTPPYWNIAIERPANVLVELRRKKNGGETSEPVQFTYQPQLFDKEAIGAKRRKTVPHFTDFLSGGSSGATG
In the case of “CCGATTAACATCAGGGGAAGATATGATGTTAATCGGGTCTTGATTCGCTTGACGCTGCTG”, the binding signal is reported as 6.63 z-score.
“CCGATTAACATCAGAAAATCCCCTGATGTTAATCGGGTCTTGATTCGCTTGACGCTGCTG” showed a binding signal of 12 z-score.
Sequence “CCGATTAACATCAGGATGCCCCCTGATGTTAATCGGGTCTTGATTCGCTTGACGCTGCTG” has a binding signal of 4.06 z-score.
“CCGATTAACATCAAATTTTCCCGTGATGTTAATCGGGTCTTGATTCGCTTGACGCTGCTG” gave a binding signal of 6.26 z-score.
With “CCGATTAACATCAGGGGAGTTACTGATGTTAATCGGGTCTTGATTCGCTTGACGCTGCTG” the binding signal was 4.25 z-score.
Work on “CCGATTAACATCACGGGGGATTCTGATGTTAATCGGGTCTTGATTCGCTTGACGCTGCTG” yielded a binding signal of 7.68 z-score.
“CCGATTAACATCAATTATTCCCCTGATGTTAATCGGGTCTTGATTCGCTTGACGCTGCTG” gave a binding signal of 9.08 z-score.
With “CCGATTAACATCAGGGACTGCCCTGATGTTAATCGGGTCTTGATTCGCTTGACGCTGCTG” the binding signal was 4.95 z-score.
With “CCGATTAACATCAGATTCCCCCATGATGTTAATCGGGTCTTGATTCGCTTGACGCTGCTG” the binding signal was 7.43 z-score.
“CCGATTAACATCAAGAACTTCCCTGATGTTAATCGGGTCTTGATTCGCTTGACGCTGCTG” showed a binding signal of 3.73 z-score.
For “CCGATTAACATCAAATATCCCCATGATGTTAATCGGGTCTTGATTCGCTTGACGCTGCTG”, the binding signal was 6.83 z-score.
For “CCGATTAACATCAGGGAATTTACTGATGTTAATCGGGTCTTGATTCGCTTGACGCTGCTG”, the binding signal was 6.69 z-score.
For “CCGATTAACATCAGCGATTCCCCTGATGTTAATCGGGTCTTGATTCGCTTGACGCTGCTG”, the binding signal was 6.55 z-score.
With “CCGATTAACATCAGAATATCCCCTGATGTTAATCGGGTCTTGATTCGCTTGACGCTGCTG” the binding signal was 7.86 z-score.
“CCGATTAACATCAGGGACTTTCATGATGTTAATCGGGTCTTGATTCGCTTGACGCTGCTG” showed a binding signal of 7.24 z-score.
Work on “CCGATTAACATCAGGGGGTTTGATGATGTTAATCGGGTCTTGATTCGCTTGACGCTGCTG” yielded a binding signal of 4.29 z-score.
“CCGATTAACATCAAATTCCCCCCTGATGTTAATCGGGTCTTGATTCGCTTGACGCTGCTG” was tested, and the binding signal was 8.77 z-score.
“CCGATTAACATCACTAAATCCCCTGATGTTAATCGGGTCTTGATTCGCTTGACGCTGCTG” was tested, and the binding signal was 7.06 z-score.
Work on “CCGATTAACATCAGGAACTTCCCTGATGTTAATCGGGTCTTGATTCGCTTGACGCTGCTG” yielded a binding signal of 5.28 z-score.
“CCGATTAACATCAAATTTCCCTATGATGTTAATCGGGTCTTGATTCGCTTGACGCTGCTG” showed a binding signal of 6.5 z-score.
“CCGATTAACATCAGGGAAAACCCTGATGTTAATCGGGTCTTGATTCGCTTGACGCTGCTG” gave a binding signal of 9.72 z-score.
Sequence “CCGATTAACATCAGGGGGAACGATGATGTTAATCGGGTCTTGATTCGCTTGACGCTGCTG” has a binding signal of 4.82 z-score.
Sequence “CCGATTAACATCAGGGAATTTGATGATGTTAATCGGGTCTTGATTCGCTTGACGCTGCTG” has a binding signal of 4.8 z-score.
With “CCGATTAACATCAGGATCCCCCCTGATGTTAATCGGGTCTTGATTCGCTTGACGCTGCTG” the binding signal was 6.24 z-score.
For “CCGATTAACATCAAATAAACCCCTGATGTTAATCGGGTCTTGATTCGCTTGACGCTGCTG”, the binding signal was 5.11 z-score.
In the case of “CCGATTAACATCAAATTCCCGCCTGATGTTAATCGGGTCTTGATTCGCTTGACGCTGCTG”, the binding signal is reported as 4.23 z-score.
For “CCGATTAACATCACGAAACCCCCTGATGTTAATCGGGTCTTGATTCGCTTGACGCTGCTG”, the binding signal was 6.39 z-score.
Sequence “CCGATTAACATCAGGGAAAATTATGATGTTAATCGGGTCTTGATTCGCTTGACGCTGCTG” has a binding signal of 7.77 z-score.
“CCGATTAACATCACTGGATTCCCTGATGTTAATCGGGTCTTGATTCGCTTGACGCTGCTG” gave a binding signal of 2.76 z-score.
Sequence “CCGATTAACATCAGGGAAACTAATGATGTTAATCGGGTCTTGATTCGCTTGACGCTGCTG” has a binding signal of 3.94 z-score.
Work on “CCGATTAACATCAAGCAATCCCCTGATGTTAATCGGGTCTTGATTCGCTTGACGCTGCTG” yielded a binding signal of 6.39 z-score.
“CCGATTAACATCAGGGGATTGTATGATGTTAATCGGGTCTTGATTCGCTTGACGCTGCTG” was tested, and the binding signal was 7.07 z-score.
With “CCGATTAACATCACTATATCCCCTGATGTTAATCGGGTCTTGATTCGCTTGACGCTGCTG” the binding signal was 4.08 z-score.
“CCGATTAACATCAAGTTCCCCCATGATGTTAATCGGGTCTTGATTCGCTTGACGCTGCTG” was tested, and the binding signal was 6.4 z-score.
For “CCGATTAACATCAAGGGTGGGAATGATGTTAATCGGGTCTTGATTCGCTTGACGCTGCTG”, the binding signal was 1.84 z-score.
For “CCGATTAACATCAGAGCTCCCCCTGATGTTAATCGGGTCTTGATTCGCTTGACGCTGCTG”, the binding signal was 4.31 z-score.
“CCGATTAACATCACACATCCCCCTGATGTTAATCGGGTCTTGATTCGCTTGACGCTGCTG” showed a binding signal of 4.4 z-score.
Work on “CCGATTAACATCAGGGATTCCCCTGATGTTAATCGGGTCTTGATTCGCTTGACGCTGCTG” yielded a binding signal of 13.2 z-score.
“CCGATTAACATCAACACCCCCCTTGATGTTAATCGGGTCTTGATTCGCTTGACGCTGCTG” showed a binding signal of 3.85 z-score.
In the case of “CCGATTAACATCAGGGAACACCCTGATGTTAATCGGGTCTTGATTCGCTTGACGCTGCTG”, the binding signal is reported as 4.73 z-score.
